A selection: hits, their analogues and other compounds. The true share with any hit is near 8.1%.
KB-V1 MDR tox: KB-V1 MDR subline cytotoxicity. KB-V1 MDR cells viability, CellTiter-Glo, 72 h. 400,000 compounds, 3.4% hits. AID 1347076. Potency, µM (highest dose often 46.1 µM), actives largely listed as cytotoxic; also: % is scaled to controls: 0 for no effect and ±100 for the full control effect; nearly all actives have a fitted effect of over 60% in size
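Potencies derive from concentration-effect curves fitted to normalized luminescence (CellTiter-Glo) of KB-V1 cells treated for 72 h at 37 degrees C in phenol-red-free DMEM containing 10% FBS.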
ELG1 DNA repair: blocks ELG1-dependent DNA repair in HEK293T cells; HEK293T ELG1-luciferase reporter, luminescence, 16 h; DNA damage induced by 5-fluorouridine; Potency, µM (series often up to 46.1 µM), inactives show at the top dose activity change, negative = inhibition, hits mostly inhibitors; 330,000 compounds, 2.3% hits; also: % is scaled to controls: 0 for no effect and ±100 for the full control effect; nearly all actives have a fitted effect of over 55% in size
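Quantitative HTS, concentration-response format. 2,000 cells/well co-treated with 5-fluorouridine and compound, 16 hr in 5% CO2 at 37 °C; ONE-Glo luminescence read after 30 min.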
MCF10A rereplic: induces DNA re-replication in MCF 10a normal breast cells; MCF 10A DNA re-replication, Hoechst nuclear intensity, 48 h; Potency, µM (doses to about 46.1 µM), inactives show at the highest dose activity, positive = re-replication, hits mostly activators; 350,000 compounds, 2.9% hits; also: % of control where 0% means no effect; nearly all actives have a fitted effect of over 50% in size
SW480 rerep: inducers of DNA re-replication in SW480 colon cancer cells; 340,000 compounds, 1.8% hits; AID 624297; Potency, µM (series often up to 46.1 µM), without a hit: at the top dose re-replication activation, hits mostly activators; SW480 DNA re-replication, Hoechst DNA content imaging, 48 h; also: % of control where 0% means no effect; nearly all actives have a fitted effect of over 55% in size
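Treated cells incubate 48 hr (37 C, 5% CO2), are stained 40 min with Hoechst, and nuclear fluorescence is enumerated; a rise in nuclei with high DNA signal marks re-replication.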
KB-3-1 cytotox: kills parental KB-3-1 adenocarcinoma cells; KB-3-1 viability, CellTiter-Glo ATP luminescence, 72 h; Potency, µM (titrated, usually from 46.1 µM), most hits filed as cytotoxic; 400,000 compounds, 1.4% hits; also: % is scaled to controls: 0 for no effect and ±100 for the full control effect; nearly all actives have a fitted effect of over 60% in size
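Screening of KB-3-1 cells (DMEM, 10% FBS, phenol-red free) ran from lowest to highest compound concentration; after 72 h at 37 °C viability was read luminescently and curves fitted.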
* = called active by the depositor; i = inactive; ? = inconclusive; · = no result given; ! = repeats disagree. Calls follow the shape of the dose curve; as a rule, active = well fitted curve in the direction sought with a large enough effect; inconclusive = small, poorly fitted or top-dose-only effect, or another doubt; inactive = no such curve, though single readings can be large; an effect the other way counts as inactive or inconclusive. Potency is read from the fitted curve at half-maximal effect.

SMILES	KB-V1 MDR tox	ELG1 DNA repair	MCF10A rereplic	SW480 rerep	KB-3-1 cytotox
COc1cc(/C=C2\SC(=S)N(CCC(=O)Nc3ccc(O)cc3)C2=O)cc(OC)c1OC	i	23.1µM*	16.4µM*	?	i
CNC(=O)CSCc1cnn(-c2ccccc2)c1-n1cccc1	16.4µM*	?	2.7%	-5.4%	i
COc1c(OC(C)=O)ccc(/C=C/c2ccc3cccc(OCc4ccccc4)c3n2)c1[N+](=O)[O-]	?	?	7.2%	-1.7%	16.4µM*
Cc1c(Cl)ccc2c(C(=O)NCCCn3nccc3C)cc(-c3ccccn3)nc12	?	18.3µM*	?	19.9%	i
CCCNC(=O)c1c(N)n(-c2ccc3c(c2)OCO3)c2nc3ccccc3nc12	i	14.5%	16.8%	?	?
CC(C)(C)S(=O)(=O)N1C[C@H]2C(=CC[C@@H]3C(=O)N(c4ccccc4)C(=O)[C@@H]32)[C@H]1CCO	i	·	6.6%	-0.2%	i
COc1ccc(NC(=O)c2cn(CC(C)C)c(=O)c3cc(OC)c(OC)cc23)cc1Cl	i	·	·	·	i
CCOC(=O)CN(c1ccccc1C)S(=O)(=O)c1ccc(Cl)cc1	i	7.3%	5.5%	8.6%	i
COc1ccc(-c2csc3ncnc(N4CCN(c5ccccc5Cl)CC4)c23)cc1	?	13µM*	18.4µM*	?	?
COc1ccc(N2CCN(C(=O)CSc3nnc4c(C)cc5cc(C)ccc5n34)CC2)cc1	5.8µM*	?	-2.6%	-5.4%	i
COc1ccccc1NC(=O)CC(=O)c1ccccc1	?	24.1%	-2.4%	-11.3%	i
CC[C@]12c3[nH]c4cc(-c5ccco5)ccc4c3CCN1C(=O)[C@@H](CC(=O)NCCCN(C)C)C[C@@H]2C(=O)N1CCN(C(=O)c2ccco2)CC1	i	5.1%	?	-9.7%	i
CN(CC(=O)Nc1ccccc1C(F)(F)F)C(=O)c1ccc(-c2ccc(Cl)cc2)o1	?	-2.2%	11.3%	-2.1%	i
CCN(CC(=O)Nc1cc(S(=O)(=O)N2CCCCC2)ccc1Cl)Cc1ccccc1	?	-5.3%	?	16.0%	?
CN(C)c1ccc(-c2ccnc3c2CC(C)(C(=O)Nc2cccc(C(F)(F)F)c2)O3)cc1 (stereo not given)	i	·	·	·	i
COc1ccc(NC(=O)c2cc(-c3ccccn3)nc3ccccc23)c(OC)c1	i	8.2µM*	11.8%	1.4%	i
CN(C(=O)c1ccc2c(c1)SC1=NS(=O)(=O)CCN12)C(c1ccccc1)c1ccccc1	i	25.9µM*	-5.1%	·	i
Cn1c(=O)c2c(nc(CN3CCN(c4ccccc4F)CC3)n2Cc2ccc(F)cc2)n(C)c1=O	i	·	·	·	i
Cc1ccc(-c2nn3c(C)nnc3s2)cc1NC(=O)c1ccc(-c2ccc(Cl)cc2Cl)o1	?	-19.8%	7.31µM*	17.9%	20.6µM*
COC(=O)Nc1sc2c(c1C(=O)NC1CC1)CCCCCC2	23.1µM*	-8.2%	?	-5.7%	i
Cc1noc(C)c1COc1ccccc1C(=O)N1CCN(S(=O)(=O)c2ccccc2C#N)CC1	14.6µM*	·	3.9%	-4.8%	i
COC(=O)c1ccc(NC(=O)COc2ccc3c(c2)OCO3)cc1	i	-5.2%	-1.2%	0.411µM*	i
O=C(Nc1ccccn1)c1ccc(CN(c2ccccc2)S(=O)(=O)c2ccccc2)cc1	i	18.3µM*	?	10.7%	i
COc1ccccc1NC(=O)O/N=C(\N)c1ccccc1	i	7.4%	?	11.6µM*	i
COc1cc2c3c(c1)-c1c(sn(-c4cc(OC)ccc4OC)c1=S)C(C)(C)N3C(=O)C2=O	i	5.4%	-1.0%	-10.2%	i
SMILES	KB-V1 MDR tox	ELG1 DNA repair	MCF10A rereplic	SW480 rerep	KB-3-1 cytotox
CCOc1ccccc1NC(=O)c1nnn(CC(=O)Nc2ccc3c(c2)OCO3)c1N	?	8.0%	6.3%	-21.1%	?
CCCCc1ccc(-n2nc3cc(Cl)c(NC(=O)c4ccc(OC)cc4)cc3n2)cc1	i	·	·	·	i
CCCN1C(=O)c2cccc3c(N4CCCCC4)ccc(c23)C1=O	?	?	3.66µM*	·	i
O=c1[nH]/c(=C/c2ccc3c(c2)OCO3)c(=O)[nH]/c1=C\c1ccc2c(c1)OCO2	i	·	·	·	?
Cc1ccc(S(=O)(=O)N2CCCCC2CCNC(=O)C(=O)NCc2ccccc2)cc1 (stereo not given)	4.11µM*	-28.5%	?	6.51µM*	3.66µM*
O=C1c2ccccc2C(=Cc2cccnc2)c2ccccc21	i	·	·	·	i
O=C1Cc2cc(O)ccc2O1	i	·	-6.2%	6.7%	i
Cc1nc(N2CCCCCC2)c2ccccc2n1	?	?	-2.6%	-4.4%	?
Cc1ccc(/C=N/Nc2nc3ccccc3[nH]2)s1	14.6µM*	?	?	?	i
CCCN(Cc1cc2cc(C)ccc2[nH]c1=O)C(=O)c1cccc([N+](=O)[O-])c1	?	?	21.8%	2.31µM*	i
Cc1ccc2oc(=O)c3cc(C(=O)Nc4ccccc4C(N)=O)sc3c2c1	i	·	·	·	i
CCN(CC)CCCNc1ccc(-c2nnc(-c3ccc(OCC(C)C)cc3)o2)cn1	?	12.1%	?	20.6µM*	20.6µM*
C=CCOc1ccc(/C=C2\SC(=S)N(NS(=O)(=O)c3ccccc3)C2=O)cc1	i	15.7%	?	-36.1%	i
CNC(=O)NC(=O)C(C)OC(=O)c1c2c(nc3ccccc13)/C(=C/c1cccs1)CC2 (stereo not given)	5.17µM*	9.2µM*	?	?	?
CCc1nnc(NC(=O)CSc2nnc(C3CC3)n2C)s1	i	16.9%	0.8%	-1.1%	i
Cc1cccc(N2CCN(C(=O)CCn3c(=O)[nH]c4ccccc4c3=O)CC2)c1C	i	9.2µM*	13.8%	-4.4%	i
O=C(Nc1ccn(Cc2c(F)c(F)cc(F)c2F)n1)c1ccc(COc2ccccc2Cl)cc1	i	?	?	6.7%	i
COC(=O)C1=CN(Cc2cccs2)C=C(C(=O)OC)C1c1cccc(O)c1	i	?	?	?	i
COc1ccc(NC(=O)N2c3ccccc3C(C)=CC2(C)C)cc1	i	20.9%	9.0%	-0.5%	i
COc1cccc(N2CCN(CC(=O)Nc3nc4c(s3)CC(C)CC4)CC2)c1 (stereo not given)	18.4µM*	?	-1.6%	-0.9%	i
Cc1ccc2c(C)c(C)c(=O)n(C)c2c1	14.6µM*	·	2.4%	-2.4%	i
CCc1cccc(NC(=O)CN(c2ccc(C)cc2)S(=O)(=O)c2cccs2)c1	?	·	·	·	i
Cc1cccn2c(=O)c3cc(C(=O)NCc4cccnc4)c(=N)n(CC4CCCO4)c3nc12 (stereo not given)	i	0.0%	2.31µM*	?	i
O=[N+]([O-])c1cccc(/C=N/n2cnnc2)c1	i	15.0%	-0.2%	3.6%	i
O=C(CN1CCC(C(=O)c2ccc(F)cc2)CC1)Nc1ccc(F)cc1	?	?	13.0%	-1.3%	i

Compound activity (PubChem BioAssay)
